Screens as filed in PubChem.
HT1080NT lethal – kills 2HG-producing HT-1080-NT fibrosarcoma cells; HT-1080-NT fibrosarcoma viability, CellTiter-Glo ATP luminescence, 48 h; Potency, µM (highest dose often 46.1 µM), for inactives: top-dose activity, negative = less viability, usual class: cytotoxic; hit rate 1.6% among 360,000;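 note: NT is the 2HG producing partner of a matched IDH1 knockdown line; potency is the fitted concentration of half-maximal effect; 0% = DMSO-treated cells and -100% = media-only wells without cells; nearly all actives have a fitted effect of over 55% in size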
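Compounds were tested in concentration-response format on HT-1080-NT cells for 48 hours at 37 degrees C. Cell viability came from CellTiter-Glo luminescence; curves were classified by r2, response magnitude and activity.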
HT1080 IDH1KD tx – kills HT-1080 cells with IDH1 knockdown | Potency, µM (series often up to 46.1 µM), inactives show top-dose activity, negative = toxicity, usual class: cytotoxic | AID 686971 | HT-1080 IDH1 knockdown viability, ATP luminescence, 48 h | hit rate 2% among 360,000;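 note: potency is the fitted concentration of half-maximal effect; 0% = DMSO wells and -100% = cell-free medium wells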
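Luminescent ATP read-out (CellTiter-Glo, 10 min at room temperature) after 48 h compound exposure at 37 °C gave viability of IDH1-knockdown HT-1080 cells. Activity was normalised to DMSO and cell-free wells, then fitted as concentration-response curves.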
DT40 TDP1 CPT – DT40-hTDP1 cell growth loss with CPT. chicken DT40 Tdp1-/-;hTDP1 cells + 20 nM CPT, ATP luminescence, 48 h. Potency, µM (top dose mostly 46.2 µM), for the others: at the highest dose activity change, negative = growth inhibition, usual class: inhibitors. hit rate 12% among 420,000; note: potency is the fitted concentration of half-maximal effect; nearly all actives have a fitted effect of over 55% in size
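Chicken DT40 Tdp1-/- cells stably complemented with human TDP1 were seeded at 400 cells/well in medium containing 20 nM camptothecin, exposed to pin-transferred compounds, and grown at 37 °C for at least 48 hr. Viability was read as ATP luminescence.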
DT40 TDP1 no CPT – qHTS for Inhibitors of human tyrosyl-DNA phosphodiesterase 1 (TDP1): qHTS in cells in absence of CPT | DT40 Tdp1-/- hTDP1 cells, no CPT, ATP luminescence, 48 h | Potency, µM (top dose mostly 46.2 µM), for inactives: at the highest dose activity change, negative = growth inhibition, actives largely listed as inhibitors | hit rate 15% among 420,000; note: potency is the fitted concentration of half-maximal effect; nearly all actives have a fitted effect of over 55% in size
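Growth of hTDP1-complemented DT40 Tdp1-knockout cells is measured by ATP luminescence after at least 48 hr compound exposure at 37 °C, with DMSO substituting for the 20 nM CPT used in the parallel screen.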
IL1B secr inh – inhibitors of inflammasome signaling (IL-1 beta secretion); THP-1 LPS/ATP IL-1B secretion, AlphaLISA, 16 h; hits give low values; AID 743279; hit rate 4.7% among 360,000; activity change, % at 57.5 µM; in the data active = activity change below about -50%; inconclusive = mostly about -30% to -49%
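Secreted IL-1B measured by AlphaLISA bead assay after 16 h compound exposure of THP-1 cells; compounds (final up to 57.5 uM) added 1 h before LPS (250 ng/mL) and ATP (1.25 mM) stimulation; lower signal means less secretion.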
* marks the source's active call; other numbers are inactive results; ? = inconclusive; . = no result given. The list is not random: actives were taken first. Their share in the collection is about 19%. Unless noted, calls come from the whole dose curve; as a rule, active = well fitted curve in the direction sought with a large enough effect; inconclusive = small, poorly fitted or top-dose-only effect, or another doubt; inactive = no such curve, though single readings can be large; an effect the other way counts as inactive or inconclusive. Unless noted, % is set by controls: 0 for no effect and ±100 for the full control effect.

SMILES | HT1080NT lethal | HT1080 IDH1KD tx | DT40 TDP1 CPT | DT40 TDP1 no CPT | IL1B secr inh
Cc1csc(NC(=O)Cc2coc3cc(C)c(C(C)C)cc23)n1 | ? | 23.1µM* | 13µM* | 16.4µM* | ?
CCOC(=O)N1CCc2c(sc3c2c(=O)n(-c2ccccc2C(F)(F)F)c(=O)n3Cc2ccccc2C)C1 | . | . | 18.4µM* | ? | .
CCNC(=O)C1(C)CCN1CCC(=O)c1ccc(Br)cc1 (stereo unspecified) | 13.7% | 4.7% | 20.6µM* | 16.4µM* | 0.0
COc1ccc(-n2c(O)c(C=Nc3ccccc3)c3ccccc3c2=O)cc1OC | -5.4% | 1.1% | ? | ? | -11.4
O=C(NCc1ccc(F)cc1)C(C(=O)NCc1ccc(F)cc1)c1ncc(C(F)(F)F)cc1Cl | -0.4% | -0.9% | -9.4% | -3.3% | 3.4
CC1C(=O)OC2C(O)C34C5CC(C(C)(C)C)C36C(OC(=O)C6O)OC4(C(=O)O5)C12O (stereo unspecified) | . | . | -16.9% | -1.4% | .
COCCCNCCCCOc1ccc(Br)cc1C | ? | ? | ? | 23.1µM* | -56.1*
COCCn1c(C)cc(C(=O)CSc2nc3ccccc3c(=O)[nH]2)c1C | -8.6% | ? | 16.4µM* | 14.6µM* | 8.3
COc1cccc(-c2cnc3c(NC=O)cc(-c4ccoc4)cn23)c1 | -10.3% | -8.8% | 13µM* | 14.6µM* | 60.8
CC(Cc1cccs1)NC(=S)Nc1ccc(Cl)cc1 (stereo unspecified) | ? | ? | ? | ? | -96.2*
CC(=O)Nc1ccc(S(=O)(=O)NCc2csc(C)n2)cc1 | 9.4% | 6.0% | -11.3% | -14.9% | 23.5
Cc1nc(SCC(=O)Nc2ccc(Cl)cc2C(F)(F)F)[nH]c(=O)c1Cc1ccccc1 | . | . | -22.7% | -24.8% | .
CC(C)(C)C(=O)NCCc1nc2ccccc2n1CCCCOc1ccccc1 | . | . | ? | 16.4µM* | .
CN(C)c1ccc(C(=O)OCC(=O)Nc2ccc(N3CCOCC3)cc2)cc1 | -4.5% | -6.4% | -1.5% | -24.3% | -6.2
Cc1ccc(-c2cc(NC(=O)c3cccc(C)c3)on2)cc1 | . | . | -21.3% | -26.2% | .
CCOc1ccc(CN(C)C(=O)CCl)cc1 | ? | ? | 2.91µM* | 2.91µM* | -102.1*
Cc1ccccc1OCCn1c(CCNC(=O)C2CCCCC2)nc2ccccc21 | . | . | ? | 17.8µM* | .
CC(C)(C)NCCOCCOc1ccc(Cl)cc1C(C)(C)C | -9.2% | -20.8% | ? | ? | -5.5
O=C(CCN1C(=O)C2CC=CCC2C1=O)Nc1cc(C(F)(F)F)ccc1N1CCCC1 (stereo unspecified) | 2.1% | -9.5% | ? | -5.0% | 13.2
CCCC(=O)N(C1CC(C)C(C#N)(C#N)C1(C#N)C#N)N(C)C (stereo unspecified) | ? | ? | 1.3µM* | 2.31µM* | -100.7*
COc1ccccc1OCCCOc1c(C)cc(C)cc1Br | 6.3% | 11.2% | -12.6% | -19.9% | 22.5
COc1cc(/C=c2\s/c(=C\C(=O)C(C)(C)C)[nH]c2=O)cc(OC)c1OC | -24.1% | -25.7% | ? | ? | 7.5
CC(C)CN(c1ccccc1)S(=O)(=O)c1nnc(NC(=O)C(C)C)s1 | 4.1% | 6.0% | 0.5% | -4.6% | 8.3
CCCC(=O)NC(=S)Nc1ccc(S(=O)(=O)N2CCc3ccccc32)cc1 | -29.6% | -25.0% | ? | 20.6µM* | -23.1
COc1nc(-c2cccs2)cc(-c2ccc(C)cc2)c1C#N | ? | ? | 10µM* | 12.6µM* | 35.0
SMILES | HT1080NT lethal | HT1080 IDH1KD tx | DT40 TDP1 CPT | DT40 TDP1 no CPT | IL1B secr inh
CC(C)OCCCN1C(=O)c2[nH]nc(-c3ccccc3O)c2C1c1ccccc1F (stereo unspecified) | . | . | 13µM* | 13µM* | .
COc1ccc(NC(=O)c2ccc(NC(=O)CN3CCN(c4ccccc4OC)CC3)cc2)cc1 | ? | ? | ? | 18.4µM* | 67.6
CC1(C)c2ccccc2C(=O)c2ccccc21 | 8.2% | 2.1% | -29.7% | ? | -19.4
Cc1ccccc1S(=O)(=O)Cc1ccc(C(=O)N2CCN(c3ccccc3F)CC2)o1 | -8.4% | -4.3% | ? | ? | 12.6
COc1ccccc1/C=C/C(=O)NCCC1=CCCCC1 | 3.6% | 10.3% | -28.2% | -25.4% | -50.1*
O=C(N/N=C/c1c[nH]c2ccccc12)c1cc(Br)ccc1O | ? | -28.9% | -19.0% | 5.7% | 24.2
O=C1NC[C@H](Cc2ccccc2)N(C[C@H]2CCCN2C[C@H](Cc2ccccc2)N2C[C@H](Cc3ccc(O)cc3)N(CC3CCCCCC3)C(=O)C2=O)C1=O | ? | ? | ? | ? | 0.0
CCOC(=O)c1cnc(Nc2nc3ccccc3o2)nc1CSC(=S)N(CC)CC | 7.9% | 7.9% | 0.146µM* | 0.146µM* | -4.4
CN(C)CCN(C)c1cc2c(c3c1ccn3C)C1CCC2O1 (stereo unspecified) | 6.7% | 4.1% | ? | ? | -3.5
CC1CCN(C(=S)NC(=O)c2ccc(C(C)(C)C)cc2)CC1 | -1.0% | 1.0% | 23.1µM* | ? | 0.4
C[C@H](NC(=O)c1cc2c([nH]c3ccccc32)c(-c2ccccc2)n1)C(=O)O | -15.0% | -1.0% | ? | ? | 5.1
COCCCNC(=O)c1oc2ccc(S(=O)(=O)N(C)C3CCCCC3)cc2c1C | 3.2% | -10.1% | ? | ? | -7.8
